Drawing on PubChem BioAssay (NCI), this text covers growth for 14 molecules.

Compounds without any hit were thinned out: in the full panel of roughly 83,000, 20% have a hit.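 Growth was measured after 48 h exposure to one concentration of compound in 96-well plates. Values under 10 count as active.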 A number with no mark means an inactive call. The source made the active and inactive calls.

For the test, the system named is MDA-MB-468 breast. The test is described as follows: NCI-60 one-dose screen, 48 h (100 = growth as untreated, 0 = no growth, -100 = all killed). To be noted: 10 µM unless noted.
Regarding `Fc1cc2[nH]ncc2c2c3c(c(-c4cn[nH]c4C(F)(F)F)nc12)C1CCC3C1` (centres undefined), the growth is 11.5%.

Turning to `COc1cccc2nc(Nc3cccc(NC(=O)c4ccc(N5CCN(C)CC5)c(C(F)(F)F)c4)c3)ccc12`, the growth is 20.2%.

For the molecule `C=C1C(=O)O[C@H]2[C@H]1CC/C(CNC(=O)/C1=C/CC[C@@]3(C)O[C@H]3[C@H]3OC(=O)C(=C)[C@@H]3CC1)=C\CC[C@@]1(C)O[C@@H]21`, the growth was 42.9%.

Turning to `COc1cc(Nc2ncccc2/C=C/C(=O)c2cc(OC)c(OC)c(OC)c2)cc(OC)c1OC`, the growth was -2.82% (active).

`Nc1ccc(N=Nc2ccc(O)cc2)c(N)n1`: the growth is 83.4%.

For the molecule `Cc1ccc2c(c1)-c1cc(C)nn1-c1ccc(C#N)cc1O2`, the growth is 40.9%.

With `CC(C)CCC[C@@H](C)[C@H]1CCC2C3=CCn4c(=O)ccc(=O)n4C3CC[C@@]21C` (some centres undefined), the growth was -49% (active).

Consider `OC(CBr)c1ccnc2ccccc12` (centres undefined), for which the growth is 100%.

Turning to `CCN(CC)CCn1c(=O)c2cc(OC)c(OC)cc2c2ccc3cc4c(cc3c21)OCO4`, the growth is -13.5% (active).

`COc1ccc(Cn2cc3c(c2-c2ccc(O)cc2)CCc2cnoc2-3)cc1`: the growth was -3.26% (active).

For `O=[N+]([O-])c1ccc(N/N=C/c2ccccc2O)nc1`, the growth is 10.3%.

On to `CCOC(=O)C(Cc1ccccc1)n1c(O)c(/C=N/c2ncc(Cc3ccc(Cl)cc3Cl)s2)sc1=S` (centres undefined), for which the growth was -0.681% (active).

Consider `CCOC(=O)c1ccc(N=Cc2sc(=O)[nH]c2O)cc1`, for which the growth was 98.6%.

For `CN(C)Cc1cccs1`, the growth was 87.2%.
